The values that follow are results of earlier work, collected in PubChem BioAssay AID977611.

About 3,900 (100%) of roughly 3,900 compounds were called active. Cut-off not given; nearly all actives show Kd up to about 4200 µM. So high a share suggests a set chosen from earlier hits. The list shows a part of the results. Where a SMILES comes first, the peptide text is derived from it. Square brackets hold non-standard residues; d marks the D form. Residues, ends and D or L forms follow the SMILES beside them. Peptide text beside a SMILES is read from it. Orn(CH(NH2)2) = NC(N)NCCC[C@H](N)C(=O)O

This data set can be described thus: PubChem AID 977611. The note with it: PDB protein-ligand complexes, literature Kd.

As for `CN(C)c1cc[n+](Cc2ccc(-c3ccc(Cn4cnc(=N)c5[nH]cnc54)cc3)cc2)cc1`, the Kd (protein: CHOLINE KINASE ALPHA, PDB entry 4br3) was 1.9 µM (active). For `CN(C)c1cc[n+](Cc2ccc(-c3ccccc3)cc2)cc1`, the Kd (protein: Human choline kinase a1, PDB entry 4cg9) was 0.62 µM (active).

For `CN(C)c1cc[n+](Cc2ccc(CCCCc3ccc(CN4C=CC(N(C)c5ccc(Cl)cc5)C=C4)cc3)cc2)cc1`, the Kd (protein: Human choline kinase a1, PDB entry 4cg8) is 0.11 µM (active). For `CN(C)c1cc[n+](Cc2ccc(CCc3ccccc3)cc2)cc1`, the Kd (protein: Human choline kinase a1, PDB entry 4cga) is 0.4 µM (active). With `CC(=O)N[C@@H]1[C@@H](O[C@H]2O[C@H](CO)[C@H](O[C@H]3O[C@H](CO[C@@H]4O[C@@H](C)[C@H](O)[C@@H](O)[C@H]4O)[C@@H](O)[C@H](O)[C@H]3O)[C@H](O[C@@H]3O[C@H](CO)[C@@H](O)[C@H](O)[C@H]3NC(C)=O)[C@H]2O)[C@H](O)[C@@H](CO[C@H]2O[C@H](CO)[C@@H](O)[C@H](O)[C@H]2O)O[C@H]1O`, the Kd was 26 µM (active) (protein: TAIL SPIKE PROTEIN(D339A mutant), PDB entry 2x6y) and 129 µM (active) (protein: TAIL SPIKE PROTEIN, PDB entry 2x85). Turning to `CC(=O)N[C@@H]1[C@@H](O[C@H]2O[C@H](CO)[C@H](O[C@H]3O[C@H](CO[C@@H]4O[C@@H](C)[C@H](O)[C@@H](O)[C@H]4O)[C@@H](O)[C@H](O)[C@H]3O)[C@H](O[C@@H]3O[C@H](CO)[C@@H](O)[C@H](O)[C@H]3NC(C)=O)[C@H]2O)[C@H](O)[C@@H](CO[C@H]2O[C@H](CO)[C@@H](O)[C@H](O)[C@H]2O)O[C@@H]1O`, the Kd (protein: TAIL SPIKE PROTEIN(E372Q mutant), PDB entry 2x6w) is 0.079 µM (active). As for `CC(=O)N[C@H]1[C@H](O[C@H]2[C@H](O)[C@@H](O)[C@H](O[C@H]3[C@H](O)[C@@H](CO)OC[C@@H]3NC(C)=O)O[C@@H]2C(=O)O)O[C@H](CO)[C@@H](O)[C@@H]1O[C@@H]1O[C@H](C(=O)O)[C@@H](O)[C@H](O)[C@H]1O`, under “protein: murine cd44 hyaluronan binding domain, PDB entry 4mrd”, the Kd was 428 µM (active). On to `CC(=O)N[C@H]1[C@H](O[C@@H]2[C@@H](O)[C@@H](O)O[C@H](CO)[C@@H]2O[C@H]2O[C@H](CO[C@@H]3O[C@@H](C)[C@H](O)[C@@H](O)[C@H]3O)[C@@H](O)[C@H](O)[C@H]2O)O[C@H](CO)[C@@H](O)[C@@H]1O`, for which the Kd (protein: TAIL SPIKE PROTEIN(D339N mutant), PDB entry 2x6x) was 210 µM (active). Take `CC(=O)N[C@H]1[C@H](O[C@@H]2[C@H](O[C@]3(C(=O)O)C[C@H](O)[C@@H](NC(C)=O)[C@H]([C@H](O)[C@H](O)CO)O3)[C@@H](O)[C@H](O[C@H]3[C@H](O)[C@@H](O)[C@H](O)O[C@@H]3CO)O[C@@H]2CO)O[C@H](CO)[C@H](O)[C@@H]1O[C@@H]1O[C@H](CO)[C@H](O)[C@H](O)[C@H]1O`: the Kd (protein: ECXA, PDB entry 4l6t) was 0.032 µM (active). Take `CC(=O)N[C@@H]1[C@@H](O)[C@H](O[C@@H]2O[C@H](CO)[C@@H](O[C@@H]3O[C@H](CO[C@H]4O[C@H](CO)[C@@H](O)[C@H](O)[C@@H]4O[C@@H]4O[C@H](CO)[C@@H](O)[C@H](O)[C@H]4NC(C)=O)[C@@H](O)[C@H](O[C@H]4O[C@H](CO)[C@@H](O)[C@H](O)[C@@H]4O[C@@H]4O[C@H](CO)[C@@H](O)[C@H](O)[C@H]4NC(C)=O)[C@@H]3O)[C@H](O)[C@H]2NC(C)=O)[C@@H](CO)O[C@H]1NC(=O)C[C@H](N)C(=O)O`: the Kd (protein: LECTIN, PDB entry 3zyr) is 4.6 µM (active). In the case of `Nc1c(I)c(C(=O)O)c(I)c(C(=O)O)c1I`, for the setting “protein: EXTRACELLULAR PROTEIN 6, PDB entry 4b9h”, the Kd was 4.5 µM (active). For the compound `N/C=C/CCNCCCN`, the Kd (protein: Putrescine-binding periplasmic protein (S38T, D39E, S87Y, A182D, D247S, F276W, L348Q mutation), PDB entry 4jdf) is 6400 µM (active).

On to `NCCCCNCCCN`, for which the Kd (protein: Phospholipase A2 VRV-PL-VIIIa, PDB entry 4qf8) is 0.031 µM (active). Turning to `COc1ccc2c(CC(=O)O)coc2c1`, for the setting “protein: Pantothenate synthetase (T2A, E77G mutation), PDB entry 4ddh”, the Kd is 500 µM (active).

As to `NC1NC(=O)c2c(CCc3ccc(C(=O)N[C@@H](CCC(=O)O)C(=O)O)cc3)c[nH]c2N1` (some centres not stated), the Kd (protein: Folate receptor beta, PDB entry 4kn2) was 0.054 µM (active).

`Nc1nc(N)c2nc(CNc3ccc(C(=O)N[C@@H](CCC(=O)O)C(=O)O)cc3)cnc2n1`: the Kd (protein: Folate receptor beta, PDB entry 4kn1) is 0.144 µM (active). As to `NC1NC(=O)c2nc(CNc3ccc(C(=O)N[C@@H](CCC(=O)O)C(=O)O)cc3)cnc2N1` (some centres not stated), the Kd runs as follows: (protein: Folate receptor alpha, PDB entry 4lrh) 0.00019 µM (active); (protein: Folate receptor beta, PDB entry 4kmz) 0.0027 µM (active). In the case of `N[C@H](CNc1nc(-c2ccncc2)nc2sc3c(c12)CCCC3)Cc1ccccc1`, where the note is “protein: PROTEIN KINASE C IOTA TYPE, PDB entry 3zh8”, the Kd was 0.341 µM (active).

On to `O=C(O)CO[P+](O)(O)O`, for which the Kd reads like this: (protein: TRIOSEPHOSPHATE ISOMERASE (A198V, C202A, C222N mutation), PDB entry 4bi6) 113 µM (active); (protein: TRIOSEPHOSPHATE ISOMERASE (C202A mutation), PDB entry 4bi7) 26.4 µM (active).

For the compound `O=C(CO[P+](O)(O)O)NO`, the Kd (protein: Fructose-bisphosphate aldolase, PDB entry 4del) is 0.0211 µM (active).

Take `O=C(CO)[C@@H](O)[C@H](O)[C@H](O)CO[P+](O)(O)O`: the Kd (protein: Glucokinase regulatory protein, PDB entry 3w0l) is 0.095 µM (active).

Regarding `O=C(O)[C@H](O)CO[P+](O)(O)O`, the Kd (protein: human phosphoglycerate kinase, PDB entry 3c39) was 109 µM (active).

Turning to `O=C(O)c1ccc(-c2ccc(C(=S)NCc3ccc(-c4ccnn4-c4ccc(Cl)c(Cl)c4)cc3)c(Cl)c2)o1`, for the setting “protein: Replication protein A 70 kDa DNA-binding subunit, PDB entry 4lwc”, the Kd is 0.19 µM (active). Consider `COCCO[C@@H]1COCCOC[C@H]1OCCOC`, for which the Kd (protein: METAL-BINDING PROTEIN YODA, PDB entry 4aw8) was 0.022 µM (active). Take `C[C@@H](O)[C@H](NC(=O)[C@@H]1CCCN1C(=O)[C@H](CO[P+](O)(O)O)NC(=O)[C@H](Cc1ccc(O)cc1)NC(=O)[C@H](CO)NC(=O)[C@@H]1CCCN1)C(=O)N[C@@H](CO)C(=O)N1CCC[C@H]1C(=O)N[C@@H](CO)C(=O)O`: the Kd (protein: Rtt103 CTD-interacting domain, PDB entry 2l0i) was 15 µM (active). Consider `C[C@@H](O)[C@H](NC(=O)[C@@H]1CCCN1C(=O)[C@H](CO[P+](O)(O)O)NC(=O)[C@H](Cc1ccc(O)cc1)NC(=O)[C@H](CO)NC(=O)[C@@H]1CCCN1)C(=O)N[C@@H](CO[P+](O)(O)O)C(=O)N1CCC[C@H]1C=O`, for which, under “protein: CTD INTERACTING DOMAIN of RNA processing factor SCAF8(R112T), PDB entry 3d9p”, the Kd was 29 µM (active). Turning to `C[C@@H](O)[C@H](NC(=O)[C@@H]1CCCN1C(=O)[C@H](CO)NC(=O)[C@H](Cc1ccc(O)cc1)NC(=O)[C@H](CO)NC(=O)[C@@H]1CCCN1)C(=O)N[C@@H](CO)C(=O)N1CCC[C@H]1C(=O)N[C@H](C=O)CO` (H-PSYSPTSPS-aldehyde), under “protein: CTD INTERACTING DOMAIN of RNA processing factor SCAF8(N15M/Y17M), PDB entry 3d9o”, the Kd was 1000 µM (active).

As for `NC(=S)Nc1ccc(C[C@H](CN(CC(=O)O)[C@H]2CCCC[C@@H]2N(CC(=O)O)CC(=O)O)N(CC(=O)O)CC(=O)O)cc1`, the Kd (protein: Neutrophil gelatinase-associated lipocalin (mutation), PDB entry 4iaw) was 0.000234 µM (active) and the Kd (protein: Neutrophil gelatinase-associated lipocalin (mutation), PDB entry 4iax) is 0.000273 µM (active).

As for `N#CCCNc1nonc1-c1nc2ccccc2n1CC(=O)c1ccc(N)cc1`, the Kd (protein: Tubulin, PDB entry 4o2a) is 1.8 µM (active).

Consider `CC(C)C[C@H](NC(=O)[C@@H]1CCCN1C(=O)CNC(=O)[C@H](Cc1ccccc1)NC(=O)[C@@H](N)CC(=O)O)C(=O)N[C@H](C(=O)NCC(=O)N[C@@H](C)C(=O)O)C(C)C` (H-DFGPLVGA-OH), for which, under “protein: ?-adaptin ear domain of GGA3, PDB entry 1p4u”, the Kd was 5 µM (active). With `CC(C)[C@H](NC(=O)[C@H](CCCNC(N)N)NC(=O)[C@@H](NC(=O)[C@@H]1CCCN1)[C@@H](C)O)C(=O)N[C@@H](CO)C(=O)N[C@@H](CO[P+](O)(O)O)C(=O)N1CCC[C@H]1C(=O)N[C@H](C(=O)N[C@@H](Cc1ccccc1)C(=O)NCC(=O)N[C@@H](C)C(=O)N[C@H](C(=O)O)[C@@H](C)O)C(C)C`, the Kd (protein: Breast cancer type 1 susceptibility protein, PDB entry 1y98) is 3.7 µM (active). Take `CSCC[C@H](NC(=O)[C@@H]1CCCN1C(=O)[C@H](Cc1ccc(O)cc1)NC(=O)[C@@H](N)Cc1ccccc1)C(=O)N[C@@H](CC(C)C)C(=O)N[C@@H](CCCNC(N)N)C(=O)N[C@@H](Cc1ccc(O)cc1)C(=O)N[C@H](C(=O)N[C@@H](CC(N)=O)C(=O)NCC(=O)N1CCC[C@H]1C(=O)N1CCC[C@H]1C(=O)N1CCC[C@H]1C(=O)N[C@H](C(=O)O)[C@@H](C)O)[C@@H](C)O` (H-FYPML[Orn(CH(NH2)2)]YTNGPPPT-OH): the Kd (protein: SUN domain-containing protein 2, PDB entry 4fi9) was 0.0456 µM (active). As for `CC[C@H](C)[C@H](N)C(=O)N[C@@H](CO)C(=O)N[C@@H](CCCNC(N)N)C(=O)N[C@@H](CO)C(=O)N[C@H](C(=O)N[C@@H](CO[P+](O)(O)O)C(=O)N1CCC[C@H]1C(=O)N[C@H](C(=O)N[C@@H](Cc1ccccc1)C(=O)N[C@@H](CC(N)=O)C(=O)N[C@@H](CCCCN)C(=O)N[C@@H](CCC(N)=O)C(=O)O)[C@@H](C)O)[C@@H](C)O`, the Kd (protein: Breast cancer type 1 susceptibility protein, PDB entry 1t29) was 0.9 µM (active).

One may read the Kd as the equilibrium constant for the complex coming apart.
